PubChem BioAssay (EPA / NIEHS)
Activity calls are given as the source filed them. The calls were made as follows: active = hit-call score of the fitted dose curve at least 0.9, where 1 is the maximum; inactive = score below 0.9.

Experiments:
Conditions in all cases: mRNA level, 48 h; actives raise or lower the signal
[1] = read-out: Glutathione S-Transferase (GSTA2), GSTA2 (gene 2939); experiment: LTEA_HepaRG_GSTA2: Life Technologies and Expression Analysis (LTEA) Assay for Glutathione S-Transferase (GSTA2) using HepaRG (AID 2283497)
Summary of the method: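 Human HepaRG cells, plated 48 h, then exposed in serum-free induction medium for 48 h to eight half-log concentrations up to 100 uM in 0.5% DMSO, duplicate. GSTA2 mRNA by qRT-PCR, normalized to ACTB/GAPDH/POLR2A; bidirectional fit versus DMSO.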

[2] = read-out: Glutamate-cysteine ligase catalytic (GCLC), GCLC (gene 2729); experiment: LTEA_HepaRG_GCLC: Life Technologies and Expression Analysis (LTEA) Assay for Glutamate-cysteine ligase catalytic (GCLC) using HepaRG (AID 2283498)
Summary of the method: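 Differentiated human HepaRG cells, plated 48 h then switched to serum-free induction medium, were exposed in duplicate for 48 h to 8 half-log concentrations topping at 100 uM in 0.5% DMSO. GCLC mRNA was quantified by qRT-PCR against ACTB, GAPDH and POLR2A.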

[3] = read-out: growth arrest and DNA damage 45 (GADD45G), GADD45G (gene 10912); experiment: LTEA_HepaRG_GADD45G: Life Technologies and Expression Analysis (LTEA) Assay for growth arrest and DNA damage 45 (GADD45G) using HepaRG (AID 2283499)
Summary of the method: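 HepaRG, 48 h exposure, top 100 uM, half-log 8-point series, 0.5% DMSO vehicle, duplicates. Readout: GADD45G transcript by qRT-PCR (Fluidigm array), housekeeping-normalised (ACTB/GAPDH/POLR2A). Bidirectional curve fit vs DMSO baseline.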

[4] = read-out: Glutamate-cysteine ligase regulatory (GCLM), GCLM (gene 2730); experiment: LTEA_HepaRG_GCLM: Life Technologies and Expression Analysis (LTEA) Assay for Glutamate-cysteine ligase regulatory (GCLM) using HepaRG (AID 2283500)
Summary of the method: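 Differentiated human HepaRG cells exposed 48 h in serum-free induction medium to 8-point half-log concentrations (top 100 uM, 0.5% DMSO), in duplicate. GCLM mRNA quantified by qRT-PCR, normalized to ACTB, GAPDH, POLR2A; bidirectional fitting versus DMSO.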

[5] = read-out: Glutathione S-transferase M3 (GSTM3), GSTM3 (gene 2947); experiment: LTEA_HepaRG_GSTM3: Life Technologies and Expression Analysis (LTEA) Assay for Glutathione S-transferase M3 (GSTM3) using HepaRG (AID 2283501)
Summary of the method: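 qRT-PCR read-out of GSTM3 transcript, normalized to three housekeeping genes, from human HepaRG cells after 48 h chemical exposure. Eight-point half-log series, top 100 uM, 0.5% DMSO vehicle; gain or loss fitted relative to DMSO baseline.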

[6] = read-out: Heat shock 70 kDa protein 1 (HSPA1A), gene 3303; experiment: LTEA_HepaRG_HSPA1A: Life Technologies and Expression Analysis (LTEA) Assay for Heat shock 70 kDa protein 1 (HSPA1A) using HepaRG (AID 2283502)
Summary of the method: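 Differentiated human HepaRG cells in serum-free induction medium were exposed in duplicate for 48 h to eight concentrations (top 100 uM, half-log steps, 0.5% DMSO). HSPA1A mRNA was quantified by qRT-PCR, normalized to ACTB, GAPDH and POLR2A, and fitted bidirectionally against DMSO.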

[7] = read-out: Hypoxia-inducible factor 1-alpha (Homo sapiens) (UniProt Q16665); experiment: LTEA_HepaRG_HIF1A: Life Technologies and Expression Analysis (LTEA) Assay for Hypoxia-inducible factor 1 (HIF1A) Trancription factor using HepaRG (AID 2283503)
Summary of the method: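 HepaRG, 48 h exposure, 8-pt half-log series from 100 uM, 0.5% DMSO vehicle, duplicates. Readout: HIF1A transcript by qRT-PCR (Fluidigm array), housekeeping-normalised. Bidirectional curve fit vs DMSO baseline.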

[8] = read-out: 3-Hydroxy-3-Methylglutaryl-CoA Synthase 2 (HMGCS2), HMGCS2 (gene 3158); experiment: LTEA_HepaRG_HMGCS2: Life Technologies and Expression Analysis (LTEA) Assay for 3-Hydroxy-3-Methylglutaryl-CoA Synthase 2 (HMGCS2) using HepaRG (AID 2283504)
Summary of the method: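 qRT-PCR read-out of HMGCS2 transcript, normalised to three housekeeping genes, in HepaRG cells after 48 h chemical exposure. Eight-point curves from 100 uM, half-log dilutions, 0.5% DMSO vehicle; gain or loss fitted relative to DMSO baseline.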

[9] = read-out: HGF (gene 3082); experiment: LTEA_HepaRG_HGF: Life Technologies and Expression Analysis (LTEA) Assay for Hepatocyte Growth Facto (HGF) using HepaRG (AID 2283505)
Summary of the method: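 HepaRG, 48 h dosing, 8-pt half-log series from 100 uM in 0.5% DMSO, duplicates. Readout: TaqMan qRT-PCR of HGF mRNA, housekeeping-normalized; bidirectional curve fit vs DMSO baseline.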

[10] = read-out: Insulin Like Growth Factor 1 (IGF1), IGF1 (gene 3479); experiment: LTEA_HepaRG_IGF1: Life Technologies and Expression Analysis (LTEA) Assay for Insulin Like Growth Factor 1 (IGF1) using HepaRG (AID 2283506)
Summary of the method: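 Differentiated human HepaRG cells were dosed for 48 h in serum-free induction medium with 0.5% DMSO, eight half-log concentrations up to 100 uM, in duplicate. IGF1 mRNA was quantified by qRT-PCR normalized to ACTB, GAPDH, POLR2A; bidirectional fitting versus DMSO.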

[11] = read-out: Intercellular Adhesion Molecule 1 (ICAM1), ICAM1 (gene 3383); experiment: LTEA_HepaRG_ICAM1: Life Technologies and Expression Analysis (LTEA) Assay for Intercellular Adhesion Molecule 1 (ICAM1) using HepaRG (AID 2283507)
Summary of the method: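 HepaRG, 48 h exposure, 8-pt half-log series from 100 uM, 0.5% DMSO vehicle, duplicates. Readout: TaqMan qRT-PCR mRNA, housekeeping-normalized (ACTB/GAPDH/POLR2A). Bidirectional curve fit vs DMSO baseline.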

[12] = read-out: Insulin-like growth factor-binding protein 1 (IGFBP1), IGFBP1 (gene 3484); experiment: LTEA_HepaRG_IGFBP1: Life Technologies and Expression Analysis (LTEA) Assay for Insulin-like growth factor-binding protein 1 (IGFBP1) using HepaRG (AID 2283508)
Summary of the method: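 qRT-PCR mRNA read-out (TaqMan, Fluidigm array), normalised to three housekeeping genes; HepaRG cells, 48 h exposure, 8-pt half-log series from 100 uM, 0.5% DMSO vehicle; bidirectional curve fit vs DMSO baseline.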

[13] = read-out: Interleukin 6 (IL6), IL6 (gene 3569); experiment: LTEA_HepaRG_IL6: Life Technologies and Expression Analysis (LTEA) Assay for Interleukin 6 (IL6) using HepaRG (AID 2283509)
Summary of the method: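 Differentiated human HepaRG cells, plated 48 h then switched to serum-free induction medium, were exposed in duplicate for 48 h to eight half-log concentrations up to 100 uM in 0.5% DMSO. IL6 mRNA measured by qRT-PCR, normalized to ACTB/GAPDH/POLR2A.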

[14] = read-out: Interleukin 6 Receptor (IL6R), IL6R (gene 3570); experiment: LTEA_HepaRG_IL6R: Life Technologies and Expression Analysis (LTEA) Assay for Interleukin 6 Receptor (IL6R) using HepaRG (AID 2283510)
Summary of the method: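 Differentiated human HepaRG cells, plated 48 h then switched to serum-free induction medium, were dosed in duplicate for 48 h at eight half-log concentrations up to 100 uM in 0.5% DMSO. IL6R mRNA quantified by qRT-PCR, normalized to ACTB/GAPDH/POLR2A; bidirectional fit versus DMSO.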

[15] = read-out: Potassium channel subfamily K member 1 (KCNK1), KCNK1 (gene 3775); experiment: LTEA_HepaRG_KCNK1: Life Technologies and Expression Analysis (LTEA) Assay for Potassium channel subfamily K member 1 (KCNK1) using HepaRG (AID 2283511)
Summary of the method: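 Differentiated human HepaRG cells in serum-free induction medium were exposed in duplicate for 48 h to 8 half-log concentrations up to 100 uM in 0.5% DMSO. KCNK1 mRNA was measured by TaqMan qRT-PCR, normalized to ACTB, GAPDH and POLR2A, and fitted bidirectionally versus DMSO.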

[16] = read-out: Keratin 19 (KRT19), KRT19 (gene 3880); experiment: LTEA_HepaRG_KRT19: Life Technologies and Expression Analysis (LTEA) Assay for Keratin 19 (KRT19) using HepaRG (AID 2283512)
Summary of the method: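 HepaRG, 48 h chemical exposure, 8-pt half-log CRC from 100 uM, 0.5% DMSO vehicle, duplicates. Readout: TaqMan qRT-PCR of KRT19 mRNA, housekeeping-normalized (ACTB/GAPDH/POLR2A). Bidirectional fit vs DMSO baseline.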

[17] = read-out: JUN Transcription Factor, JUN (gene 3725); experiment: LTEA_HepaRG_JUN: Life Technologies and Expression Analysis (LTEA) Assay for JUN Transcription Factor using HepaRG (AID 2283513)
Summary of the method: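 Differentiated HepaRG cells were exposed to chemicals for 48 h in serum-free induction medium, 8 concentrations from 100 uM in half-log steps, 0.5% DMSO vehicle, in duplicate. JUN mRNA was quantified by TaqMan qRT-PCR, normalized to ACTB, GAPDH, POLR2A.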

[18] = read-out: Lipase C (LIPC), LIPC (gene 3990); experiment: LTEA_HepaRG_LIPC: Life Technologies and Expression Analysis (LTEA) Assay for Lipase C (LIPC) using HepaRG (AID 2283514)
Summary of the method: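 Differentiated human HepaRG cells in serum-free induction medium were exposed in duplicate for 48 h to eight concentrations (top 100 uM, half-log steps, 0.5% DMSO). LIPC mRNA was quantified by TaqMan qRT-PCR, normalized to ACTB, GAPDH and POLR2A, with bidirectional fitting versus DMSO.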

[19] = read-out: Lipoprotein lipase (LPL), LPL (gene 4023); experiment: LTEA_HepaRG_LPL: Life Technologies and Expression Analysis (LTEA) Assay for Lipoprotein lipase (LPL) using HepaRG (AID 2283515)
Summary of the method: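 Differentiated human HepaRG cells in serum-free induction medium were exposed in duplicate for 48 h to eight half-log concentrations (top 100 uM) in 0.5% DMSO. LPL mRNA was quantified by TaqMan qRT-PCR, normalized to ACTB, GAPDH and POLR2A.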

[20] = read-out: MicroRNA 122 (MIR122), gene 406906; experiment: LTEA_HepaRG_MIR122: Life Technologies and Expression Analysis (LTEA) Assay for MicroRNA 122 (MIR122) using HepaRG (AID 2283516); also: the transcript read is the microRNA miR-122
Summary of the method: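 Differentiated human HepaRG cells were exposed 48 h in serum-free induction medium to eight half-log concentrations (top 100 uM, 0.5% DMSO). Transcript level was measured by TaqMan qRT-PCR, normalized to ACTB, GAPDH and POLR2A, and fitted bidirectionally versus DMSO.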

Measured: outcome

Hypoxia-inducible factor 1-alpha (Homo sapiens), sequence (Q16665 whole entry, looked up): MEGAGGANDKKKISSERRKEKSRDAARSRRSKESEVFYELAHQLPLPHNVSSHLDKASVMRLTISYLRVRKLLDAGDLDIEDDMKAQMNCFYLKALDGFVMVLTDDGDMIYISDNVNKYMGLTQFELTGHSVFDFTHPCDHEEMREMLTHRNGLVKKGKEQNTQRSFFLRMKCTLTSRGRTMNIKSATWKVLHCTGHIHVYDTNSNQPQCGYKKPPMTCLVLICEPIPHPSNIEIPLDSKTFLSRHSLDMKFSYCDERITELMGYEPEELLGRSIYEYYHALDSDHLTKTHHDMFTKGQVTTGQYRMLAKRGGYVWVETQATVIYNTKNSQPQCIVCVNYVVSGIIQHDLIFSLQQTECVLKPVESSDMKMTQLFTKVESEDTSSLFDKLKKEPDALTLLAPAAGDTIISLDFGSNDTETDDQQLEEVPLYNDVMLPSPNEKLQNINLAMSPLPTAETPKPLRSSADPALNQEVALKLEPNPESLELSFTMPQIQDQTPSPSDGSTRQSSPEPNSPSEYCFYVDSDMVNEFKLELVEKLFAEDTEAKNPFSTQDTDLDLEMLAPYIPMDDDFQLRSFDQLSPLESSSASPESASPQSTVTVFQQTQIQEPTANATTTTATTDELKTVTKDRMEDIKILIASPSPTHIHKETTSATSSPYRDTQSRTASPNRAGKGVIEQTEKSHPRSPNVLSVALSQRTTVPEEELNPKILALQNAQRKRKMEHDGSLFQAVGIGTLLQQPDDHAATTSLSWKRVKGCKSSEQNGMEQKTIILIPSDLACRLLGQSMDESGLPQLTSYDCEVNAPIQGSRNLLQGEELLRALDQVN

C1CNCCN1
inactive: all assays above

Nc1ccc(C(=O)O)cc1
inactive: all assays above

Cc1ccc([N+](=O)[O-])cc1N
not listed: [17]
inactive: all other assays above
